In PubChem BioAssay (NCI):
The panel holds about 83,000 compounds, 20% with a hit somewhere; the sample as a whole holds those more often.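 Activity criterion: percent growth below 10, measured after cells in 96-well plates were exposed to a single compound concentration for 48 hours.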 Unmarked numbers belong to inactive results. Activity calls are given as the source filed them.

Test system: LOX IMVI melanoma
Assay: NCI-60 one-dose screen, 48 h (100 = growth as untreated, 0 = no growth, -100 = all killed)
Settings: 10 µM unless noted
Description: Growth inhibition of the LOX IMVI human tumor cell line is measured as a screen for anti-cancer activity. Cells are grown in 96 well plates and exposed to the test compound for 48 hours. Compounds are tested at a single concentration, which is 10^-5 M for most compounds. The reported endpoint is percent growth (GI% or GIPRCNT), where numbers from 0 - 100% represent growth inhibition, and numbers from -100% - 0 represent cell death. For example, a value of 40 represents 60% growth inhibition. A value of 0 means no net growth occurred over the course of the experiment. A value of -40 indicates 40% of cells at the beginning of the experiment died by the end of the experiment. A value of -100 means all cells are dead at the end of the experiment.
NCI-60 Human Tumor Cell Lines Screen was performed using the standard one-dose NCI protocol, which is described in more detail at https://dtp.cancer.gov/discovery_development/nci-60/default.htm.
Compounds with GIPRCNT values below 10 were considered active. Activity score was based on GIPRCNT using the following formula: […]
Score is 0 for GIPRCNT values of 100 or above, 50 for GIPRCNT values of 0, and 100 for GIPRCNT values of -100.

Question: Cc1cc2c(c(C)c1Cl)C(=O)/C(=C/c1cccc([N+](=O)[O-])c1)O2 was tested. Which growth did it give?
Answer: 102%

Question: With CCCc1c(C)c2sc(=O)[nH]c2[nH]c1=O as the compound, how does the growth read?
Answer: 100%

Question: With COc1ccc(C2NCCc3c2[nH]c2ccccc32)cc1CN1CCN(c2ccc(F)cc2)CC1 (stereo not given) as the compound, how does the growth read?
Answer: 2.51% (active)

Question: How did the growth turn out when COc1ccc(C(=O)C2CC2c2ccc(Cl)cc2)cc1 (stereo not given) was run?
Answer: 91.1%

Question: With COC(=O)[C@H]1CCCN1C(=O)[C@H]1CCCN1C(=O)[C@H](Cc1c[nH]c2ccccc12)NC(=S)Nc1cc(C(F)(F)F)cc(C(F)(F)F)c1 as the compound, how does the growth read?
Answer: 34.5%

Question: Which growth does the source give for Cc1cccc2c(=O)c3c(sc12)c(NCCN)nc1ccccc13 here?
Answer: -92.9% (active)

Question: How did the growth turn out when Nc1no[n+]([O-])c1-c1nnc2c(n1)-c1ccccc1C2=O was run?
Answer: 27.5%

Question: For O=C(Nc1ccc(F)cc1F)c1cc(Cl)ccc1O, which growth is on record?
Answer: 14.5%

Question: CCN(CCO)CCNc1ccc(C)c2sc3cc(Cl)ccc3c(=O)c12 was tested. Which growth did it give?
Answer: -94.8% (active)

Question: With CCCCCCC(O)(c1ccc(F)cc1)C(CN1CCOCC1)c1ccccc1 (stereo not given) as the compound, how does the growth read?
Answer: 29.5%

Question: For N#C/C(=C\c1c(-c2ccccc2)[nH]c2ccccc12)S(=O)(=O)c1ccccc1, which growth is on record?
Answer: 42.7%

Question: For O=C(Nc1ccc(N2CCNCC2)cn1)c1[nH]ncc1Nc1ncnc2sc3c(c12)CCC3, which growth is on record?
Answer: -79.6% (active)

Question: How did the growth turn out when CCOC(=O)CSc1c(-c2ccccc2)c2cc(Cl)ccc2[nH]c1=O was run?
Answer: 84%

Question: How did the growth turn out when CCN1CCN(c2cc(C)c3cc(NC(=O)c4ccc(OC)c(OC)c4)ccc3n2)CC1 was run?
Answer: 33.4%

Question: Which growth does the source give for O=C1NC(=S)NC(=O)C1=Cc1cn(Cc2cn(Cc3cccc4ccccc34)nn2)c2ccccc12 here?
Answer: 91.1%

Question: Which growth does the source give for COc1ccccc1C(=O)/C=C/c1ccccc1 here?
Answer: 76.2%

Question: For CCCC(=O)CC(C)=O.CCCC(=O)CC(C)=O.[Cu], which growth is on record?
Answer: 86.5%

Question: Which growth does the source give for Cc1ccc(C2CC(c3ccc(Nc4nc(NCCO)nc(Nc5ccc(Cl)cc5)n4)cc3)=NN2c2cc(Cl)cc(Cl)c2)cc1 (stereo not given) here?
Answer: 98.7%

Question: With COc1cc(C(=O)Nc2ccc(-c3nc4ccccc4[nH]3)cc2)cc(OC)c1OC as the compound, how does the growth read?
Answer: 36%

Question: Which growth does the source give for COc1ccc(/C=C/C(=O)c2ccc3cc(OC)c(OC)cc3c2)cc1OC here?
Answer: 6.59% (active)

Question: For Nc1ccn(C2O[C@H](CO)[C@@H](O)[C@H]2O)c(=O)n1 (stereo not given in full), which growth is on record?
Answer: 75.5%

Question: With CCCCNc1nc(NC(C)(C)C)nc(NC(C)(C)C)n1 as the compound, how does the growth read?
Answer: 56.8%

Question: Which growth does the source give for COc1cc2nc(-c3cccc4cccnc34)nc(NC3CCN(Cc4ccccc4)CC3)c2cc1OC here?
Answer: -82.3% (active)

Question: Which growth does the source give for Cn1c(=O)n(C)c2cc(CNCCNc3ccnc4cc(Cl)ccc34)ccc21 here?
Answer: 9.85% (active)

Question: Which growth does the source give for COc1cc(/C=C/C(=O)N2c3ccccc3CC2C)c(OC)c2c1OCO2 (stereo not given) here?
Answer: 94.3%

Question: COc1cc2nc(NC3CCC3)nc(NC3CCN(C(C)C)CC3)c2cc1OC was tested. Which growth did it give?
Answer: 42.9%

Question: How did the growth turn out when COc1ccc(CCN2CCC(CN(C)Cc3cnn(-c4ccccc4)c3)CC2)cc1 was run?
Answer: 2.01% (active)

Question: For CCOc1cccc(/C=N/NC(=O)C(=O)Nc2cccc(C(F)(F)F)c2)c1O, which growth is on record?
Answer: 6.47% (active)

Question: How did the growth turn out when OC(CNC1CCCCC1)Cn1c2ccc(I)cc2c2cc(I)ccc21 (stereo not given) was run?
Answer: 77.4%

Question: For C=C(C)CCC(C)N1CCC(N2CCC(C(=O)NCCc3ccccc3)CC2)CC1 (stereo not given), which growth is on record?
Answer: 63.1%

Question: COc1ccc(OC)c(/C=C/C(=O)c2c(C)nc3ccccc3c2/C=C/c2ccccc2)c1 was tested. Which growth did it give?
Answer: 42.8%

Question: CNCCNc1nc2ccccc2c2c(=O)c3cccc(C)c3sc12 was tested. Which growth did it give?
Answer: -85.6% (active)

Question: How did the growth turn out when COc1ccc(-n2c(C(O)c3ccccc3)nn(CN3CCOCC3)c2=S)cc1 (stereo not given) was run?
Answer: 95.4%

Question: How did the growth turn out when COc1cc(C(=O)O/N=C(\N)Cc2cccc3ccccc23)cc(OC)c1OC was run?
Answer: -81.9% (active)

Question: For O=c1oc2ccc(F)cc2c(=O)n1-c1ccc(Cl)cc1F, which growth is on record?
Answer: 16.9%

Question: Which growth does the source give for CCOC(=O)c1cc2c(n1Cc1ccccc1)-c1oncc1CCC2 here?
Answer: 79.4%

Question: How did the growth turn out when Oc1c(CN2CCN(c3ccccc3F)CC2)cc(Br)c2cccnc12 was run?
Answer: -8.44% (active)

Question: For CCCCCCCCCCCCCCn1cc(C2=C(c3coc4ccc(OC)cc34)C(=O)NC2=O)c2ccccc21, which growth is on record?
Answer: 101%

Question: With Nc1ccc(-c2nn3c(CCC(=O)c4nc5ncccc5[nH]4)nnc3s2)c(O)c1 as the compound, how does the growth read?
Answer: 85.2%

Question: How did the growth turn out when COc1ccccc1C(=O)O/N=C(\N)Cc1cccc2ccccc12 was run?
Answer: 70.6%
